Data: ChEMBL document CHEMBL4513216, “Probing the Open Global Health Chemical Diversity Library for Multistage-Active Starting Points for Next-Generation Antimalarials” (ACS Infect Dis, 2020)
Out of some 69,000 compounds screened, about 8,600 (12%) showed an effect of 50% or more. The sample as a whole holds a higher share of strong results than the screen did.

What follows are molecules tested on Plasmodium berghei (assay: Screen against P. berghei liver stage (PbLuc), transformed with Luciferase, at 10uM). Conditions: tested at 10 uM.
Assay type: functional, HepG2

Compound | INHIBITION [%]
COCC(C)NS(=O)(=O)c1ccc(Br)cn1 (stereo unspecified) | 56
C[C@@H]1C(=O)NC[C@H]2CN(Cc3ccc4c(c3)OCO4)C[C@H]21 | 30.9
NC1CCc2nc(-c3ccncc3)nc(Nc3cccc(F)c3)c2C1 (stereo unspecified) | 90.35
CNC(=O)CN1CCC2(CC1)C[C@@H](O)[C@H](c1ccccc1)NC2=O | 44.8
Cc1nnc(CN2CCN(CC(O)c3ccccc3)CC2)o1 (stereo unspecified) | 4.71
O=C(Cn1ncc2c(c1=O)CCCCC2)Nc1cccc2[nH]ccc12 | 36.1
OC(CNc1ncnc2c1CCNCC2)C(F)(F)F (stereo unspecified) | 13.6
CC(C)CSCCCNC(=O)C1CCC1 | 52.3
CCCn1cc(C(=O)NCc2nnc(-c3ccc(C)nc3)o2)c(C)n1 | 14.6
NC(=O)c1cccc(C2CCN(c3ncccn3)CC2)n1 | 52.7
CCN1CCC2(CC1)CC(COC)N(Cc1csc(C)n1)C2 (stereo unspecified) | 8.85
O=C(c1cnccn1)N1C[C@@H]2C[C@@H](c3nc(C4CC4)cs3)O[C@@H]2C1 | 10.7
Cc1nn(C)c(C)c1-c1nc2cc(S(=O)(=O)N3CCCC3)ccc2n1C | -28
Cc1cc(Br)oc1C(=O)N1CCN(CC(N)=O)CC1 | 20.9
O=C(c1ccno1)N1CCc2ncnc(-c3ccncc3)c2CC1 | 35.5
COCCN1CCN(C(=O)NC2CC2)Cc2ccc(C)nc21 | 60.1
Cn1cnc(S(=O)(=O)NCC(C)(O)c2ccc3c(c2)OCO3)c1 (stereo unspecified) | 52.5
Cc1ccc(C(=O)N2CCC3(CCC(=O)N(CCCO)C3)CC2)c(O)c1 | -45
Cn1ncnc1-c1ccnc(NCc2ccncc2)n1 | 14.5
c1cnc(NC2COC3(CCN(Cc4ccoc4)CC3)C2)nc1 (stereo unspecified) | 3.25
O=C(c1ccc[nH]1)N1Cc2nccn2CC(Cn2ncccc2=O)C1 (stereo unspecified) | -87.3
CN(C)C(=O)CN1CCC2(CCCN(Cc3cccn3C)C2)C1=O (stereo unspecified) | -10.2
Cc1noc(C)c1CN1CCOCC12CCN(c1cnccn1)CC2 | 34.9
NC(=O)CNC(=O)c1cc(Cn2cnc3ccccc32)[nH]n1 | -72.5

Compound | INHIBITION [%]
CC1CN(C(=O)c2cscn2)c2ccccc2S1 (stereo unspecified) | 63.7
O=C(c1ccccn1)N1CC(S(=O)(=O)c2ccc(Cl)cc2)C1 | -54.7
Cc1nccn1CCC1CCN(C2CCC3(CCNCC3)CC2)CC1 | 12.1
Cc1nnc(Nc2cccc(C3CCCN(Cc4ncc[nH]4)C3)n2)s1 (stereo unspecified) | 62.9
CC(=O)N1CC(c2ccnc(Nc3ccc(C)cn3)n2)C1 | -9.32
CC(C)(NS(C)(=O)=O)c1nc(-c2ccc(F)c(F)c2)no1 | -7.02
CCc1nnc(CN2CCC(C3CCCCCN3C(=O)C3CC3)CC2)o1 (stereo unspecified) | 62.8
Cc1cc(NC(=O)CNC2CCc3nc(C(C)C)nn3C2)no1 (stereo unspecified) | -7.31
c1csc(CCNc2nc(-c3ccncc3)nc3c2CCNCC3)c1 | 31.6
COc1cc(C(=O)Nc2c(C)noc2C)ccc1C | 18.6
CCC(CN1CCOCC1)n1cncc1-c1ccc2c(c1)CCCN2C (stereo unspecified) | 39.7
O=C(Nc1ccc(Br)cc1F)c1cc(CN2CCOCC2)on1 | -43.7
Cc1ccc(C(=O)O)c(N2CC(C)(C)[C@@](C)(O)C2)n1 | 16.2
CN1CCO[C@@H]2CN(S(=O)(=O)c3ccccc3)C[C@@H]2C1 | 25.6
Cc1cccc(COC[C@]23COC[C@H]2CN(c2ncccn2)C3)n1 | 38.1
CCN1C[C@@H]2CN(c3cc(OC)ncn3)CCC[C@]2(C(=O)O)C1 | 47.5
Cc1nn(C)c2c(N(C)Cc3cccs3)nc(C3CC3)nc12 | -17.2
CCCc1noc(CCC(=O)N2CCCC2c2ccncc2)n1 (stereo unspecified) | 13.3
Cc1nnc(-c2cccc(C#N)c2)n1C1CCN(C2CC2)C1=O (stereo unspecified) | -25.7
O=C(Cn1cccnc1=O)NC(Cc1ccsc1)c1ccccn1 (stereo unspecified) | 41.5
CNC(=O)c1n[nH]c2c1C(c1cccc3nsnc13)CC(=O)N2 (stereo unspecified) | 46.9
CC(C)(C)c1noc(-c2ccnc(-n3cnc(C(=O)O)c3)c2)n1 | -6.73
CSc1nc2ccsc2c(=O)n1CC(=O)N(C)c1ccccc1 | 36.8
CC(C)NC(=O)CC(C)NCc1cc(Cl)ccc1F (stereo unspecified) | 27.6

Compound | INHIBITION [%]
Cc1ccccc1OCCCNC(=O)C1(C)CC(=O)N2C=CC=CC2=N1 (stereo unspecified) | 9.63
CC(C)(C)c1cc(=O)n2c(n1)SCC(C(=O)NCc1ccco1)C2 (stereo unspecified) | 46.1
Cc1cc(CNC(=O)Cc2c(C)nc3cc(=O)[nH]n3c2C)no1 | 31.1
O=C(CSC1=NS(=O)(=O)c2cc(F)ccc2N1)c1ccccc1 | 10.2
O=C(CCOc1ccccc1Cl)N1CCN(c2cnccn2)CC1 | -33.7
CC(=O)N1CCCN(C(=O)c2cnn(-c3ccccc3Cl)c2)CC1 | 47
CC(=O)c1cnc(NCCCN2CCOCC2)nc1C | -4.96
CC(C)(C)CC(=O)N1[C@@H](c2ccco2)[C@@H](CO)C[C@]12CCCCNC2=O | 22.2
CCN(CC)S(=O)(=O)N(CC)Cc1ccc2c(c1)OCCO2 | -19.9
COCCN(CCN(C)C)C(=O)NC1CC1 | 7.25
Cc1ccc(CN2CC[C@@H](O)[C@@H]2Cc2ccccc2)o1 | 42.3
Cc1cccc(COc2ccc(C(C)NC(=O)CNC(N)=O)cc2)c1 (stereo unspecified) | 40.7
Cc1cccc(-c2noc(Cn3nc(C(N)=O)ccc3=O)n2)c1 | 56
CS(=O)(=O)CCOCCNc1ccc(Br)cn1 | -3.08
Cc1nccn1CC1CCCN1S(=O)(=O)Cc1cccc(F)c1 (stereo unspecified) | -7.35
COCCN(C)Cc1cc(Cl)ccc1OCC(O)CN1CCCCCC1 (stereo unspecified) | 25.4
CC(C)N(CC(=O)Nc1ccc(Br)cc1Cl)Cc1cccnc1 | 73.2
c1ccc2c(c1)cnn2CCCNC1CCOC2(CCOCC2)C1 (stereo unspecified) | -9.39
COc1cccc(C(=O)N2CCc3ncnc(C)c3CC2)c1 | -34.9
Cc1ccc(CN2CC[C@H](c3nnc(-c4ccco4)o3)C2)cc1 | -33
Cc1cnc(CN(C)C2CCN(Cc3ccc(Cl)s3)C2)o1 (stereo unspecified) | 60
Cc1nc(C)c2c(n1)CCN(C(=O)C1(C#N)CC1)CC2 | 23.1
O=C(Nc1ccccc1)c1cccc(S(=O)(=O)NC[C@@H]2C[C@H](F)CN2)c1 | 60.2
CN1CCN(c2ccc(Br)cc2NC(=O)c2ccco2)CC1 | 46.3

Compound | INHIBITION [%]
CCn1nc(C(C)C)cc1C(=O)NCc1nc2ccc(OC)cc2[nH]1 | 37.6
COc1ccccc1CCC(=O)N1CCCC(OCc2cccnc2)C1 (stereo unspecified) | 25.8
CNc1ccc(CC2CCCN(C(=O)c3c(C)noc3C)C2)nn1 (stereo unspecified) | 21.9
O=C(O)c1ccccc1-c1ccc(CNC(=O)C2CCOCC2)cc1 | 56.6
CN(C)c1ccc(CCCNC(=O)NCC(O)c2cccs2)cc1 (stereo unspecified) | 60.4
CCC(CNC(=O)Cc1cc(C)on1)Oc1cccc(F)c1 (stereo unspecified) | 54.5
Cc1ccc(NC2CCN(C(=O)c3cccnc3O)CC2)nn1 | 16.8
CCc1nc(Cn2c(=O)c3c(C(F)(F)F)cc(C)nc3n2C)no1 | 10.5
Cc1ccc(N2CCO[C@H]3CN(Cc4nccs4)C[C@H]32)nn1 | 25.2
OC(COCc1ccccc1)CN1CCC(Cn2cccn2)CC1 (stereo unspecified) | 43.5
Cc1cccnc1N1CCN(C(=O)C(C)n2ccnc2C(C)C)CC1 (stereo unspecified) | 17.9
CN(Cc1ccc(C(N)=O)cc1)c1ccc(C(F)(F)F)cn1 | 1.79
Cc1nc2c(N3CCC(O)(Cn4ccnc4)CC3)ncnc2o1 | 29.7
Cc1ccc(-c2nnc(CNC(=O)c3cccnc3)o2)cn1 | 30.4
Cc1nc(C2CCCN2C(=O)Cc2ccc(F)cc2)nc(O)c1C (stereo unspecified) | -10.5
CCC1=NC2(CCC(C(=O)Nc3ccc(C)nc3)CC2)C(=O)N1C (stereo unspecified) | 64.3
COc1ccc2c(c1)CCCN(CC(=O)NCC1CCCO1)C2 (stereo unspecified) | 39.6
Cc1csc(C2(NCc3csc(C4CC4)n3)CCCC2)n1 | 24.2
Cc1nc2n(n1)CC(NCc1cnn(-c3ccccc3)n1)CC2 (stereo unspecified) | -39.4
CNc1nc(CNC(=O)Nc2ccc(OC(C)C)cc2C)cs1 | 57.2
CN(Cc1ccccc1)CC(O)Cn1cnc2sccc2c1=O (stereo unspecified) | 10.675
CSCC(CCO)NC(=O)Nc1cccc(Br)c1 (stereo unspecified) | -4.94
CCN1CCCC(NC(=O)c2ccc(C)[nH]c2=O)C1 (stereo unspecified) | 55.5
CCn1cc(NC(=O)NCC(C)N2CCCC2)cn1 (stereo unspecified) | 31.8

Compound | INHIBITION [%]
CN(CC(=O)N1CCCN(Cc2cscn2)CC1)c1cnccn1 | 13.9
COc1c(C2CCCN2CC(=O)Nc2nccs2)c(C)nn1C (stereo unspecified) | -24.7
COC(=O)C(NC(=O)CCc1ccco1)c1cc(F)ccc1F (stereo unspecified) | -4.16
CC(Nc1ccc(F)cc1)c1nnnn1-c1ccccc1 (stereo unspecified) | 81.7
COc1ccc(NC(=O)CCN2CC=C(c3cnn(C)c3)CC2)c(C)c1 | 11.5
CC(C)NC(=O)N1CCc2nc(C(=O)NCc3ccccc3)sc2CC1 | 34.1
CCc1cc(C(=O)N[C@H]2CN(CCS(C)(=O)=O)C[C@@H]2C2CC2)[nH]n1 | 55
CC(=O)N1CCC[C@H]1C(=O)NCCCN(C(C)C)S(C)(=O)=O | 25.4
O=C(NCc1cccnc1-n1cncn1)c1cncc(Br)c1 | 43.8
Cc1ccc(C(=O)N2CCC3(CCN(c4ccsc4)C3=O)C2)cn1 (stereo unspecified) | -14.3
Cc1nn(C)c2c(NCc3ccc(F)cc3)nc(C3CC3)nc12 | 56.9
Cc1nnc(C(C)Nc2cccc(COCC(F)(F)C(F)F)c2)o1 (stereo unspecified) | 57.4
Fc1cccc(N2CCCC3(C2)CN(c2ncccn2)CCO3)c1 (stereo unspecified) | 80.5
COc1ccc(C2CCCN2c2ccc(C#N)cn2)c(OC)c1 (stereo unspecified) | 37.7
COCCN1C(=O)CCC12CCC(NC(=O)c1cnccn1)CC2 (stereo unspecified) | -14.7
CN(C)CC1CN(Cc2cccc(C#N)c2)Cc2nccn2C1 (stereo unspecified) | -62.8
Cc1csc(C(=O)N2CCC(S(C)(=O)=O)CC2)c1 | 43.7
Cc1ccc(OCCn2cnc3oc(C)c(C(=O)O)c3c2=O)cc1 | -1.04
OCCNc1cc(-c2ccccc2)ncn1 | 47.1
O=C(CN(CC(O)c1ccc(F)cc1)C1CC1)NC1CCOCC1 (stereo unspecified) | 22.6
